# Compound activity deposited in PubChem BioAssay by National Center for Advancing Translational Sciences (NCATS).
# KDM5B inh: blocks human KDM5B histone demethylase activity | Q9UGL1 | KDM5B demethylase, FDH-coupled NADH fluorescence (FDH is formaldehyde dehydrogenase) | Potency, µM (highest dose often 57.7 µM), hits mostly inhibitors | actives 2.6% (n = 220,000); active = well fitted inhibition curve with a large enough effect; also: 0% is about no effect; nearly all actives have a fitted effect of over 70% in size
#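 KDM5BΔAP (200 nM final) in 50 mM HEPES pH 7.5, 0.01% Tween-20 was preincubated 10 min at RT with compound over a concentration range. Substrate mix (H3K4me3 12.5 µM, α-KG 25 µM, Fe²⁺, ascorbate, NAD⁺, FDH) was added, and NADH fluorescence change over 30 min gave dose-response curves.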
# * = called active by the depositor; i = inactive. Only a selection was taken, and hits are over-represented in it overall. Potency is read from the fitted curve at half-maximal effect.
SMILES,KDM5B inh
Cc1ccc(-c2cc3c(=O)n(CCNC(=O)Cc4cccc(F)c4)ccn3n2)c(C)c1,i
COc1cc(OC)cc(-c2onc(C)c2C(=O)NCCCSC)c1,i
Cc1ccc(CN(CC(=O)N2CCc3ccccc3C2)S(=O)(=O)c2ccc(Cl)cc2)cc1,i
O=C(O)CCSc1ccccc1Br,i
CC(C)=CC(=O)Nc1ccc(F)c(Cl)c1,i
CNC(=O)CN1CCN(c2nc(-c3ccccc3)c3ccccc3n2)CC1,i
O=C(Nc1ccc(O)c(-c2nc3ccccc3o2)c1)c1cccc(Cl)c1,i
Cc1ccc(NC(=O)CCc2c(C)nn(-c3ccc(N4CCOCC4)nn3)c2C)c(C)c1,i
O=C(Oc1ccc2c(-c3cc4cc(Cl)ccc4oc3=O)cc(=O)oc2c1)N1CCOCC1,i
Cc1cccc(NC(=O)CSc2nc3ccccc3c(=O)n2CCn2cc(Cl)cn2)c1C,i
O=C(NC1CCCC1)c1ccc(Cl)cc1-n1cnnn1,i
COc1ccccc1C(=O)N1CCC(n2cc(-c3nc(C(C)C)no3)nn2)CC1,i
O=C(NCC1CCCCC1)C1(CCO)CCN(c2ncccn2)C1 (centres undefined),32µM*
Cc1cc(C[C@@H]2COC[C@@H]2NC(=O)c2ccc(S(N)(=O)=O)cc2)on1,i
COCCn1c(-c2ccc(Cl)cc2)n[nH]c1=S,i
CC(C)Cc1nnc(NC(=O)c2cc(=O)c3ccccc3o2)s1,i
CCCN(CCC)Cc1ccc(C(=O)NCc2c(C)noc2C)cc1,28µM*
COc1ccc2c(COC(=O)c3ccc(N4CCOCC4)nc3)cc(=O)oc2c1,i
Cc1ccc(-c2cc3c(=O)n(CCNC(=O)c4ccc[nH]c4=O)ccn3n2)cc1C,35µM*
Cc1ccc(F)cc1C(=O)Nc1nc(C)c(C)s1,i
Cc1[nH]c2ccc(Br)cc2c1C(=O)CCl,i
O=C(Nc1ccc(S(=O)(=O)N2CCC(Cc3ccccc3)CC2)cc1)C1=COCCO1,i
COCCCNC(=O)c1cnc2c(c1)N(C(=O)Cc1cn(C)c3ccccc13)CCC2,i
CCN(Cc1cc(=O)[nH]c2c(C)cc(C)cc12)C(=O)Nc1cc(C)ccc1OC,i
Clc1ccccc1C1Cn2nnc(-c3noc(COc4ccccc4)n3)c2CO1 (centres undefined),i
SMILES,KDM5B inh
CCCOc1ccc(CCNC(=O)C2NCCc3[nH]cnc32)cc1OC (centres undefined),i
COc1cnc(CSc2nc(C)cs2)cc1OCC(=O)N1CCc2ccccc21,i
COc1ccc(-c2ccc3nnc(CNC(=O)c4sccc4C)n3n2)cc1,32µM*
Cc1nc2nc(N(Cc3ccc(F)cc3)C(=O)c3ccco3)[nH]n2c(=O)c1Cc1ccccc1,i
CCc1nc2c(c(-c3ccc(OC)cc3)n1)CN(C(=O)c1ccc(OC)cc1)CC2,i
CC(C)CCNC(=O)C1CCNCC1,i
COCC(=O)Nc1ccc(-c2noc([C@@H]3CCCN3C)n2)cn1,i
COc1ccc(S(=O)(=O)N2CCSC2c2cc(OC)c(OC)cc2OC)cc1 (centres undefined),i
COC(=O)CC(NC(=O)c1ccc2c(c1)OCCCO2)c1ccc(F)cc1 (centres undefined),i
COc1ccc(Cl)cc1NC(=O)Cn1c(N2CCC(C)CC2)nc(C)cc1=O,28µM*
N#CC1=C(N)OC2=C(C(=O)CC(c3cccs3)C2)C1c1ccccc1 (centres undefined),i
CC1CCC(=NNC(=S)NCc2ccccc2)CC1 (centres undefined),i
O=C(NC1(C(=O)O)CCCCC1)C1CCCO1 (centres undefined),i
CCCOC(=O)c1nc2ccccc2nc1N1CCN(Cc2ccccc2)CC1,i
Cn1c(=O)c2[nH]c(N3CCN(Cc4ccc(F)cc4)CC3)nc2n(C)c1=O,i
O=S1(=O)NCC2(CCN(Cc3ccoc3)CC2)Oc2ncccc21,50µM*
CCC(C)(C(=O)NC1CCCCC1)N(Cc1cccs1)C(=O)c1ccc2c(c1)OCO2 (centres undefined),i
c1ccc(CC2=NOC3(CCN(Cc4ccccc4)C3)C2)cc1 (centres undefined),32µM*
O=C1CCc2cc(S(=O)(=O)NCc3ccccc3)cc3c2N1CCC3,i
COCCn1c(SCC(=O)c2ccc3c(c2)OCO3)nc2cc(C(=O)NC(C)C)ccc2c1=O,i
O=C1CC2(CCN(Cc3ccc(F)cc3)CC2)Oc2cc(Cl)ccc21,i
CC(C)NC(=O)N[C@H]1CCN2C(=O)c3cc(-c4ccc(Cl)cc4)ccc3NC(=O)[C@H]12,32µM*
COc1ccc(C(=O)N2CCOCC3(CN(Cc4ccccc4)C3)C2)cc1,i
COc1ccc(OC)c(CN2CCNc3cnc(Nc4cccnc4)cc3C2)c1,25µM*
O=C(/C=C/c1c(Cl)cccc1Cl)c1ccc(O)cc1,i
SMILES,KDM5B inh
O=C(c1ccn2nccc2c1)N1CCOCC1,32µM*
COc1ccc(-c2nc(C(C)C)nc3c2CCN(C(=O)Cc2ccc(F)cc2)CC3)cc1,i
CCNC(=O)C(C)NC(=O)C1(c2cccc(C)c2)CCCC1 (centres undefined),i
CCCNC(=O)CSc1nnc(N2CCCCC2)n1-c1ccc(C)cc1,i
CS(=O)(=O)N1CCOc2ccc(CCC(=O)NCCCN3CCOCC3)cc2C1,i
O=c1[nH]c(N2CCOCC2)nc2c1CCN(Cc1ccc(F)c(Cl)c1)CC2,i
